High-throughput results deposited in PubChem by several laboratories.
In the library only some 4.7% were active in any assay of this set; here they are far more common.
tim10-1 inh – growth inhibitors of tim10-1 mutant yeast, primary screen, luminescence, uHTS; S. cerevisiae tim10-1 ts strain growth, BacTiter-Glo, 24 h; inhibition, % at 20 µM; 330,000 compounds, 2.2% hits;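 active means inhibition of at least 40%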;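 further: mutant grown at 25 °C; 0% = DMSO wells with yeast and 100% = wells holding no yeast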
PfHsp90 yeast 2 – growth inhibition of PfHsp90-expressing yeast, primary screen, antimalarial PfHsp90 inhibitor project, S. cerevisiae, BacTiter-Glo luminescence, single point, set 2. BacTiter-Glo ATP, 48 h; yeast lacking PDR1 and PDR3 efflux regulators. inhibition, % at 9.4 µM. 310,000 compounds, 0.32% hits. AID 504621, 2011;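 active means every replicate shows inhibition above about 80%, whatever the replicate mean, limit read from the data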;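 further: 0% = DMSO neutral controls and 100% = 20 µM radicicol positive controls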
tim23-1 inh – growth inhibitors of tim23-1 mutant yeast, primary screen, luminescence, uHTS | AID 463212, 2010 | S. cerevisiae tim23-1 growth, BacTiter-Glo luminescence, 24 h | inhibition, % at 20 µM | 330,000 compounds, 1.3% hits;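 active means growth inhibition of the mutant yeast at or above 50%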;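 further: temperature-sensitive mutant grown at 25 °C; plate controls were DMSO-treated mutant yeast for no effect and medium wells lacking yeast for full effect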
SKKanGAS inh – S. pyogenes SKKanGAS growth inhibitors in kanamycin, primary screen, streptokinase expression inhibitor project, SKKanGAS strain, BacTiter-Glo luminescence; AID 1662, 2009; inhibition, % at 7.5 µM; 300,000 compounds, 1.3% hits; 6 h;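 active means mean replicate score, as percent of positive control median, at least 50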;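 further: strain carries kanamycin resistance gene driven by streptokinase promoter and grows in 40 µg/ml kanamycin; loss of luminescence reflects streptokinase promoter inhibition or plain growth inhibition; 0% = median of DMSO wells and 100% = positive control at its reference dose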
TIM10 inh – growth inhibitors of isogenic TIM10 control yeast, primary screen, counter-screen for tim10-1 yeast inhibitor project, luminescence, uHTS; S. cerevisiae TIM10 strain growth, BacTiter-Glo luminescence, 24 h; inhibition, % at 10 µM; 330,000 compounds, 1.4% hits; AID 463195, 2010;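 active means inhibition of 40% or more at the single tested concentration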;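 further: wild-type TIM10 isogenic control strain grown at permissive 25 °C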
Calb FLC – C. albicans growth inhibition with fluconazole, primary screen, CaCi-2 strain, Alamar Blue fluorescence. C. albicans CaCi-2 (fluconazole-resistant clinical isolate) + fluconazole, 48 h. growth inhibition, % (test concentration not listed). 300,000 compounds, 0.57% hits;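 active means growth inhibition above about 58% in most replicates, limit read from the data, passing the limit was not always enough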;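 further: all wells also contain fluconazole at 8 µg/ml as a sub-toxic cotreatment; 0% = median of DMSO wells and 100% = median of geldanamycin control wells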
tim23-1 confirm – tim23-1 mutant yeast growth inhibitors, confirmation, luminescence, single concentration | S. cerevisiae tim23-1 growth, BacTiter-Glo luminescence, 24 h | shares compounds with tim23-1 inh | 4,400 compounds, 83% hits | inhibition, % at 20 µM;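 active means inhibition above about 39% in either of two replicate wells at 20 µM, limit read from the data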;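 further: temperature-sensitive tim23-1 mutant grown at 25 °C; 0% = DMSO wells with yeast and 100% = medium wells without yeast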
* marks the source's active call; other numbers are inactive results.

How did CCCCCc1ccc(OCCCC[n+]2ccc(C)cc2)c(CCCCC)c1 do in these assays?
tim10-1 inh: -6; PfHsp90 yeast 2: -60; tim23-1 inh: 53*; SKKanGAS inh: -15; TIM10 inh: -240; Calb FLC: 98*; tim23-1 confirm: 15

Results for COc1ccc(C(=O)Nc2cc(-c3ccccc3)nn2-c2ccccc2F)cc1 ?
tim10-1 inh: 6; PfHsp90 yeast 2: 13; tim23-1 inh: 38; TIM10 inh: 0

Results for CCN(CC(=O)NCc1cccs1)C(=O)c1ccc(-c2ccccc2F)o1 ?
tim10-1 inh: 3; PfHsp90 yeast 2: 23; tim23-1 inh: 27; TIM10 inh: 7

What do the screens show for `Cc1ccc(S(=O)(=O)N2[C@@H](c3ccc(C(C)(C)C)cc3)C(C(=O)O)=CC[C@H]2c2ccc(Cl)c(Cl)c2)cc1`?
tim10-1 inh: -20; PfHsp90 yeast 2: -25; tim23-1 inh: 63*; TIM10 inh: 33; tim23-1 confirm: -29

How did O=C1C2CC=CCC2C(=O)N1Cc1ccccc1 (stereo not drawn) do in these assays?
tim10-1 inh: -12; PfHsp90 yeast 2: 9; tim23-1 inh: -7; SKKanGAS inh: 6; TIM10 inh: -12; Calb FLC: 11

What do the screens show for `O=C(c1cccnc1)C1Cc2ccccc2C1=O` (stereo not drawn)?
tim10-1 inh: 2; PfHsp90 yeast 2: 29; tim23-1 inh: 54*; SKKanGAS inh: -3; TIM10 inh: 13; tim23-1 confirm: 52*

How did CC[C@@]1(c2ccccc2)C(=O)N(C(=O)OC)N1C(=O)OC do in these assays?
tim10-1 inh: 0; PfHsp90 yeast 2: 8; tim23-1 inh: -8; SKKanGAS inh: 2; TIM10 inh: -14; Calb FLC: -7

How did Cc1nc2cc(C(=O)OCC(=O)Nc3cccc(Cl)c3)ccc2n1-c1ccccc1 do in these assays?
tim10-1 inh: 12; PfHsp90 yeast 2: 49; tim23-1 inh: 53*; SKKanGAS inh: 19; TIM10 inh: 16; Calb FLC: 2; tim23-1 confirm: 30

How did CC1CC1C(=O)Nc1nc(-c2ccccc2)cs1 (stereo not drawn) do in these assays?
tim10-1 inh: 25; PfHsp90 yeast 2: 8; tim23-1 inh: 53*; SKKanGAS inh: -13; TIM10 inh: 36; Calb FLC: -21; tim23-1 confirm: 47*

Results for CCCCCCSc1cccc(-c2nc3ccc(Cl)cn3c2NCc2ccccc2)c1 ?
tim10-1 inh: 11; PfHsp90 yeast 2: -2; tim23-1 inh: 7; SKKanGAS inh: 12; TIM10 inh: 5; Calb FLC: -1

What do the screens show for `CCc1sc(C(=O)Nc2ccc3c(c2)OCO3)cc1C`?
tim10-1 inh: -17; PfHsp90 yeast 2: -8; tim23-1 inh: 55*; TIM10 inh: 4; tim23-1 confirm: 46*

Results for COc1ccc(OC)c(NC(=O)Nc2c(O)ccc3ccccc23)c1 ?
tim10-1 inh: 15; PfHsp90 yeast 2: 18; tim23-1 inh: 16; SKKanGAS inh: 9; TIM10 inh: 15; Calb FLC: 9

How did Cc1ccc([N+](=O)[O-])cc1S(=O)(=O)Nc1cccc(S(=O)(=O)NC2=NCCC2)c1 do in these assays?
tim10-1 inh: -9; tim23-1 inh: -2; TIM10 inh: -9

How did O=C(Nc1nccs1)c1ccc(Cl)s1 do in these assays?
tim10-1 inh: 25; PfHsp90 yeast 2: 13; tim23-1 inh: 70*; SKKanGAS inh: 5; TIM10 inh: 30; Calb FLC: -6; tim23-1 confirm: 57*

How did O=C(Cc1cccc2ccccc12)NN1C(=O)/C(=C\c2cccnc2)SC1=S do in these assays?
tim10-1 inh: 6; PfHsp90 yeast 2: -31; tim23-1 inh: 3; SKKanGAS inh: 4; TIM10 inh: 1; Calb FLC: -6

How did CCN(CC(=O)Nc1c(F)cccc1F)C(=O)c1ccc(S(=O)(=O)N(CC)c2ccccc2)cc1 do in these assays?
PfHsp90 yeast 2: -2
